# Assay results taken from the supplement of paper PMC8728848.
# This is one part of a sample in which the strongest signals are shown more often than they occur.
# Assays:
# Experiment in all cases: glycan array binding signal (z-score within array); higher = stronger binding
# Conditions in all cases: glycan notation: IUPAC condensed, linker removed
# [1] = target: Fuc(a1-2)Gal(b1-3)GalNAc(a1-3)[Fuc(a1-2)]Gal(b1-4)GlcNAc
# Outline: (§1)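 The binding signal is a Z-score computed within each array and averaged over linkers. Arrays of the same protein sequence at different concentrations or buffers were also averaged together. Data originate from 3228 arrays in the Consortium for Functional Glycomics database, kept only where the protein sequence was available.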
# [2] = target: Fuc(a1-2)[Gal(a1-3)]Gal(b1-3)GlcNAc(b1-2)Man(a1-3)[Fuc(a1-2)[Gal(a1-3)]Gal(b1-3)GlcNAc(b1-2)Man(a1-6)]Man(b1-4)GlcNAc(b1-4)GlcNAc
# Outline: as §1
# [3] = target: Fuc(a1-2)[Gal(a1-3)]Gal(b1-4)Glc
# Outline: as §1
# [4] = target: Fuc(a1-2)[Gal(a1-3)]Gal(b1-4)GlcNAc
# Outline: as §1
# [5] = target: Fuc(a1-2)[Gal(a1-3)]Gal(b1-4)GlcNAc(b1-2)Man(a1-3)[Fuc(a1-2)[Gal(a1-3)]Gal(b1-4)GlcNAc(b1-2)Man(a1-6)]Man(b1-4)GlcNAc(b1-4)GlcNAc
# Outline: as §1
# [6] = target: Fuc(a1-2)[GalNAc(a1-3)]Gal(b1-3)GlcNAc(b1-2)Man(a1-3)[Fuc(a1-2)[GalNAc(a1-3)]Gal(b1-3)GlcNAc(b1-2)Man(a1-6)]Man(b1-4)GlcNAc(b1-4)GlcNAc
# Outline: as §1
# [7] = target: Fuc(a1-2)[GalNAc(a1-3)]Gal(b1-3)GlcNAc(b1-3)GalNAc
# Outline: as §1
# [8] = target: Fuc(a1-2)[GalNAc(a1-3)]Gal(b1-4)GlcNAc(b1-2)Man(a1-3)[Fuc(a1-2)[GalNAc(a1-3)]Gal(b1-4)GlcNAc(b1-2)Man(a1-6)]Man(b1-4)GlcNAc(b1-4)[Fuc(a1-6)]GlcNAc
# Outline: as §1
# [9] = target: Fuc(a1-2)[GalNAc(a1-3)]Gal(b1-4)GlcNAc(b1-3)Gal(b1-4)GlcNAc
# Outline: as §1
# [10] = target: Fuc(a1-2)[GalNAc(a1-3)]Gal(b1-4)GlcNAc(b1-3)Gal(b1-4)GlcNAc(b1-3)Gal(b1-4)GlcNAc
# Outline: as §1
# [11] = target: Fuc(a1-2)[GalNAc(a1-3)]Gal(b1-4)GlcNAc(b1-3)[Fuc(a1-2)[GalNAc(a1-3)]Gal(b1-4)GlcNAc(b1-6)]GalNAc
# Outline: as §1
# [12] = target: Fuc(a1-2)[GalNAc(a1-3)]Gal(b1-4)[Fuc(a1-3)]GlcNAc(b1-3)GalNAc
# Outline: as §1
# [13] = target: Fuc(a1-3)[Gal3S(b1-4)]GlcNAc
# Outline: as §1
# [14] = target: Gal(b1-3)Gal(b1-4)GlcNAc
# Outline: as §1
# [15] = target: Gal(b1-3)GalNAc(a1-3)[Fuc(a1-2)]Gal(b1-4)Glc
# Outline: as §1
# [16] = target: Gal(b1-3)GalNAc(a1-3)[Fuc(a1-2)]Gal(b1-4)GlcNAc
# Outline: as §1
# [17] = target: Gal(b1-3)GlcNAc(b1-3)Gal(b1-4)GlcNAc(b1-3)Gal(b1-4)GlcNAc(b1-2)[Gal(b1-3)GlcNAc(b1-3)Gal(b1-4)GlcNAc(b1-3)Gal(b1-4)GlcNAc(b1-6)]Man(a1-6)[Gal(b1-3)GlcNAc(b1-3)Gal(b1-4)GlcNAc(b1-3)Gal(b1-4)GlcNAc(b1-2)Man(a1-3)]Man(b1-4)GlcNAc(b1-4)[Fuc(a1-6)]GlcNAc
# Outline: as §1
# [18] = target: Gal(b1-3)GlcNAc(b1-3)Gal(b1-4)GlcNAc(b1-6)[Gal(b1-3)GlcNAc(b1-3)]Gal(b1-4)Glc
# Outline: as §1
# [19] = target: Gal(b1-3)[Fuc(a1-4)]GlcNAc(b1-2)Man(a1-3)[Gal(b1-3)[Fuc(a1-4)]GlcNAc(b1-2)Man(a1-6)]Man(b1-4)GlcNAc(b1-4)[Fuc(a1-6)]GlcNAc
# Outline: as §1
# [20] = target: Gal(b1-4)GlcNAc(b1-2)Man(a1-3)[GlcNAc(b1-2)Man(a1-6)]Man(b1-4)GlcNAc(b1-4)GlcNAc
# Outline: as §1
# [21] = target: Gal(b1-4)GlcNAc(b1-3)Gal(b1-4)GlcNAc(b1-2)Man(a1-3)[Gal(b1-4)GlcNAc(b1-3)Gal(b1-4)GlcNAc(b1-2)Man(a1-6)]Man(b1-4)GlcNAc(b1-4)[Fuc(a1-6)]GlcNAc
# Outline: as §1
# [22] = target: Gal(b1-4)GlcNAc(b1-3)Gal(b1-4)GlcNAc(b1-3)Gal(b1-4)GlcNAc(b1-3)Gal(b1-4)GlcNAc(b1-2)Man(a1-3)[Gal(b1-4)GlcNAc(b1-3)Gal(b1-4)GlcNAc(b1-3)Gal(b1-4)GlcNAc(b1-3)Gal(b1-4)GlcNAc(b1-2)Man(a1-6)]Man(b1-4)GlcNAc(b1-4)[Fuc(a1-6)]GlcNAc
# Outline: as §1
# [23] = target: Gal3S(b1-4)Glc6S
# Outline: as §1
# [24] = target: GalNAc4S6S(b1-4)GlcNAc
# Outline: as §1
# [25] = target: GlcA(b1-3)GlcNAc
# Outline: as §1
binder,measurement,setting,value
CvGal2 (Crassostrea virginica) (protein) MGSSHHHHHHSSGLVPRGSHMRIREAGKRKDTTKVYQIPDGLFPGQQVMLRGRVPWGSKSFSINFSATPRMGEGDILFHLNPRPSEGVCIRNALLNGSWGAEEKWQPYFPFDDGRSFSVKIEVTNDAFRTFVNGRPFVDFLHRTDFRAGKYLTLREGAEYYDVIFQSKPNIPLTTAIHNGMRIGKTIRIRGMCTAQDGFAINFNDNRNNIYFHFNARPAQRTVVRNSYFGSWGNEETAISKEFPFYPFLYFYASFVCMEDKFAVYVNDEHFIDFAHRGNPNNISVLQIKGSVNVLDTECLEPMGEDAMTEVDSGLENGDLFVLNGLMTERGKTFAVNFLNGFTENDDIALHFNPRKSTGEVVLNSRYGGAWQSEEKVALPGVFWSNRPLQVKVETKRNKFKIYVNGVDLAKYKIRGNVEDVHAVQVKGDVFLLETLLLKRLMKPVWERLTGGIRPGTWVTLQGTPKKNWQQFVVNFALDDTLDGDIAFHFNVRRGARQVVRNHRQSGAWGREETVTPFFAFDSEATFEIVFFVKEEKFLIYFNGKLFFEFVHRVPVERITHIYMDGDCNFYEPEVVI,glycan array binding signal (z-score),[1],4.44
same,glycan array binding signal (z-score),[2],5.23
same,glycan array binding signal (z-score),[3],4.03
same,glycan array binding signal (z-score),[4],2.16
same,glycan array binding signal (z-score),[5],7.14
same,glycan array binding signal (z-score),[6],4.12
same,glycan array binding signal (z-score),[7],0.97
same,glycan array binding signal (z-score),[8],3.72
same,glycan array binding signal (z-score),[9],3.77
same,glycan array binding signal (z-score),[10],4.33
same,glycan array binding signal (z-score),[11],6.77
same,glycan array binding signal (z-score),[12],-0.333
same,glycan array binding signal (z-score),[13],-0.329
same,glycan array binding signal (z-score),[14],0.538
same,glycan array binding signal (z-score),[15],3.35
same,glycan array binding signal (z-score),[16],4.05
same,glycan array binding signal (z-score),[17],2.77
same,glycan array binding signal (z-score),[18],4.4
same,glycan array binding signal (z-score),[19],-0.33
same,glycan array binding signal (z-score),[20],-0.329
same,glycan array binding signal (z-score),[21],-0.175
same,glycan array binding signal (z-score),[22],-0.126
same,glycan array binding signal (z-score),[23],0.689
same,glycan array binding signal (z-score),[24],-0.33
same,glycan array binding signal (z-score),[25],-0.318
